# Experimental data: PubChem BioAssay (NCATS)
# Results filed as inconclusive are left out. Unmarked numbers belong to inactive results. Activity calls are given as the source filed them. The call rests on the fitted dose curve; in most records, active means well fitted cell-killing curve with a large enough effect; inconclusive means small, poorly fitted or top-dose-only effect, or effect the other way; inactive means no such curve, though single readings can be large or run the other way.
# Test: Viability qHTS for spleen associated tyrosine kinase inhibitor (SYKi) drug resistant MV4-11 cells (AID 1963824); further: nearly all actives have a fitted effect of over 35% in size
# Conditions: SYKi-resistant MV4-11 viability, CellTiter-Glo, 72 h; series mostly up to 45 µM; viability, % of control: at the top concentration
# Method in brief: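 SYK inhibitor-resistant MV4-11 AML cells, 500 per well, added to predispensed compounds and incubated 72 hr at 37 C, 5% CO2. Viability measured by CellTiter-Glo luminescence after 10 min at room temperature.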
# Potency means the concentration at half of the fitted maximal effect.
SMILES,"viability, % of control",Potency
C=C[C@H]1[C@H](O[C@@H]2O[C@H](CO)[C@@H](O)[C@H](O)[C@H]2O)OC=C(C(=O)OC)[C@H]1CCO,99.6%,
CC1(C)CC[C@]2(C(=O)O)[C@H](O)C[C@]3(C)C(=CCC4[C@@]5(C)CC[C@H](O[C@@H]6OC[C@@H](O)[C@H](O)[C@H]6O)[C@@](C)(C(=O)O)C5CC[C@]43C)[C@@H]2C1 (some centres undefined),108% [at 17.3 µM],
O=C(c1c2ccccc2cc2ccccc12)N1CCC(N2CCC[C@@H](C(=O)N3CCOCC3)C2)CC1,,16.4 µM (active)
C[C@@H]1CC[C@@]2(OC1)O[C@H]1C[C@H]3[C@@H]4CC=C5C[C@@H](O)CC[C@]5(C)[C@H]4CC[C@]3(C)[C@H]1[C@@H]2C,80.9% [at 17.3 µM],
C/C1=C\CCC2=CC(OC2=O)C(C)(C)/C=C/C1=O (centres undefined),,2.31 µM (active)
CC1CCC2C(C)(C)[C@H](O)CC[C@]2(C)C12Cc1c(O)cc3c(c1O2)CN(C(CCC(=O)O)C(=O)O)C3=O (some centres undefined),90.8% [at 17.3 µM],
CC(C)O[C@@H]1O[C@H](CO)[C@@H](O)[C@H](O)[C@H]1O,97.5%,
CC1=C2CC(O)(C(C)(C)O)C(O[C@@H]3O[C@H](CO)[C@@H](O)[C@H](O)[C@H]3O)CC(C)C2CC1=O (some centres undefined),90.2% [at 17.3 µM],
C[C@@H]1O[C@@H](O[C@H]2[C@H](O[C@H]3[C@H](O[C@H]4CC[C@@]5(C)C(CC[C@]6(C)C5CC=C5[C@@H]7CC(C)(C(=O)O)C[C@@H](O)[C@]7(C)CC[C@]56C)[C@@]4(C)CO)O[C@H](C(=O)O)[C@@H](O)[C@@H]3O)O[C@H](CO)[C@H](O)[C@@H]2O)[C@H](O)[C@H](O)[C@H]1O (some centres undefined),77.5% [at 9.25 µM],
